Results as given in PubChem BioAssay (Tox21).
Results filed as inconclusive are left out. Unmarked numbers belong to inactive results. Activity calls are given as the source filed them. Calls follow the shape of the dose curve; as a rule, active = well fitted cell-killing curve with a large enough effect in the repeat runs; inconclusive = weak or mixed curves, or effect the other way; inactive = no such curve, though single readings can be large or run the other way.

Assay: qHTS assay to identify small molecule antagonists of the vitamin D receptor (VDR) signaling pathway - cell viability counter screen (AID 743225); also: nearly all actives have a fitted effect of over 50% in size
Conditions: VDR-bla HEK293T viability, CellTiter-Glo luminescence, 16 h; series mostly up to 61 µM; viability change, negative = cytotoxic: at the top concentration
Excerpt: U.S. Tox21 Program National Center for Advancing Translational Sciences [NCATS] NIH Chemical Genomics Center [NCGC] U.S. Environmental Protection Agency [EPA] National Institutes of Environmental Health Sciences [NIEHS] National Toxicology Program [NTP] U.S. Food and Drug Administration [FDA] Tox21 Assay Overview: The vitamin D receptor (VDR), a member of nuclear hormone receptor superfamily, plays a critical role in calcium homeostasis and bone metabolism. It is also involved in cell differentiation and growth, and thrombogenicity. To identify the compounds that inhibit VDR signaling, the VDR-UAS-bla HEK 293T cell line (Invitrogen, Carlsbad, CA, USA) containing a beta-lactamase reporter gene under the control of an upstream activator sequence (UAS) was used to screen the Tox21 10K compound library. The cytotoxicity of the Tox21 compound library against the VDR-bla cell line was tested in parallel by measuring the cell viability using CellTiter-Glo assay (Promega, Madison, WI) in the same wells.
Tox21 Assay Protocol Summary: VDR-bla cells were dispensed at 2,000 cells/5 uL of assay medium per well into black wall/clear-bottom 1536-well plates using a Multidrop Combi (Thermo Fisher Scientific, Waltham, MA) dispenser. After the assay plates were incubated at a 37C and 5% CO2 for 4 h, 23 nL of compounds dissolved in DMSO, positive controls or DMSO only was transferred to the assay plate by a Pintool station (Kalypsys, San Diego, CA), followed by addition of 1 uL of 1-alpha, 25-Dihydroxy Vitamin D3 (3 nM, final concentration in the wells) using a Bioraptr Flying Reagent Dispenser (FRD) workstation (Beckman Coulter, Indianapolis, IN). The plates were incubated at 37C and 5% CO2 for 16 h, and then 1 uL of LiveBLAzerTM B/G FRET substrate was added using a Bioraptr FRD. The plates were incubated at room temperature for 2 h and fluorescence intensity was measured by an Envision plate reader (PerkinElmer, Shelton, CT). For cell viability readout that measures cytotoxicity, 3 ul/well of CellTiter-Glo reagent was added into the assay plates using a Bioraptr FRD. After 30 min incubation at room temperature, the luminescence intensity in the plates was measured using a ViewLux plate reader (PerkinElmer).
% is scaled to controls: 0 for no effect and ±100 for the full control effect.

SMILES	outcome	viability change, negative = cytotoxic
c1ccc2c(c1)Oc1ccccc1O2	inactive	–
COC(=O)NS(=O)(=O)c1ccc(N)cc1	inactive	–
Cc1cc(-c2cc(C)c(N)c(C)c2)cc(C)c1N	inactive	–
CC(C)NC(=O)N1CC(=O)N(c2cc(Cl)cc(Cl)c2)C1=O	inactive	–
CC(C)(C)C(O)(CCc1ccc(Cl)cc1)Cn1cncn1 (stereo not given)	inactive	–
CCOC(=O)c1ccccc1C(=O)OCC	inactive	–
C1CC2OC2CC1C1CO1 (stereo not given)	inactive	–
c1ccc(-c2ccccc2)cc1	inactive	–
Cc1ccc(N)cc1Cl	inactive	–
Clc1ccc(Cl)cc1	inactive	–
Clc1cccc(Cl)c1Cl	inactive	–
CN=C=S	inactive	–
CCN(CC)CCO	inactive	–
C=CC(N)=O	inactive	–
CC(NC(C)(C)C)C(=O)c1cccc(Cl)c1 (stereo not given)	inactive	–
CCCCN(CC)C(=O)SCCC	inactive	–
C[C@]12CC[C@H]3[C@@H](CC[C@@]45O[C@@H]4C(O)=C(C#N)C[C@]35C)[C@@H]1CC[C@@H]2O	–	-0.402%
CCCN(CCC)N=O	–	-6.64%
CCOP(=S)(OCC)Oc1cnc2ccccc2n1	inactive	–
Cn1cc(-c2ccccc2)c(=O)c(-c2cccc(C(F)(F)F)c2)c1	inactive	–

SMILES	outcome	viability change, negative = cytotoxic
CC(C)N1C(=O)c2ccccc2NS1(=O)=O	inactive	–
Cc1ccc(N)cc1N	inactive	–
NCCc1ccc(O)cc1	inactive	–
O=c1n(Cl)c(=O)n(Cl)c(=O)n1Cl	inactive	–
c1ccc2c(c1)oc1ccccc12	inactive	–
O=Cc1cccc(Oc2ccccc2)c1	inactive	–
O=[N+]([O-])c1ccc(Oc2ccc(Cl)cc2Cl)cc1	–	14.7% [at 78.8 µM]
CCC(C)(CC)c1cc(NC(=O)c2c(OC)cccc2OC)on1	inactive	–
CCc1cccc(C)c1N(C(=O)CCl)C(C)COC (stereo not given)	inactive	–
CCCCCCCCCCCC#N	inactive	–
COC(=O)c1ccccc1N	inactive	–
CC(Br)C(=O)O (stereo not given)	inactive	–
Cc1cc(Cl)ccc1O	inactive	–
ClCCBr	inactive	–
CC(Oc1ccc(Cl)cc1Cl)C(=O)O (stereo not given)	inactive	–
CC(C)C#N	inactive	–
Nc1ccc(Br)cc1	–	-2.99%
BrCCBr	inactive	–
CC(C)C1(C)N=C(c2nc3ccccc3cc2C(=O)O)NC1=O (stereo not given)	inactive	–
[N-]=[N+]=[N-]	inactive	–
